Assay results published in PubChem BioAssay (EPA / NIEHS).
Values joined by “and” are separate entries in the source; they are usually repeats but may differ in a detail not shown here. Equal entries are not always repeated. Inconclusive results are not listed. Where a structure was tested more than once in an assay, its records may differ in their call. Active and inactive are the calls of the source. The calls were made as follows, unless noted: active = hit-call score of the fitted dose curve at least 0.9, where 1 is the maximum; inconclusive = response in the unintended direction; inactive = score below 0.9.

How the values were obtained:
[1] = target: Cellular tumor antigen p53 (Homo sapiens) (UniProt P04637); assay: TOX21_p53_BLA_p2_ratio: Tox21 HCT-116 p53 Agonism Beta-lactamase Assay, Ratio, Phase 2 (AID 2283592)
Cellular tumor antigen p53 (Homo sapiens), sequence (P04637 whole entry, looked up): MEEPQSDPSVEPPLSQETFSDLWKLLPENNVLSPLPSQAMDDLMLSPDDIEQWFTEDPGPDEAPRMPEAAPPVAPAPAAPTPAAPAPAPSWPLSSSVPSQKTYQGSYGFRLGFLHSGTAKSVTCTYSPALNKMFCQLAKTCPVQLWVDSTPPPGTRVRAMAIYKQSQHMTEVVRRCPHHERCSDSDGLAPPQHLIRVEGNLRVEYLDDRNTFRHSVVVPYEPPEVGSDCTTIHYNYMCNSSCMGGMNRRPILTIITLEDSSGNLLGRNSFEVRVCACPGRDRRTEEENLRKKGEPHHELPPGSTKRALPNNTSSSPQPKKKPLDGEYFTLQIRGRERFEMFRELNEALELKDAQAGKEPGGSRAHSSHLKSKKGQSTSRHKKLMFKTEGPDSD
In short: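 DMSO-normalized, positive-direction endpoint derived from the 460 nm/530 nm FRET ratio in HCT116 p53 beta-lactamase reporter cells exposed 16 h at 37C and loaded with CCF4-AM for 2 h.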

[2] = target: Cellular tumor antigen p53 (Homo sapiens) (UniProt P04637); assay: TOX21_p53_BLA_p3_ratio: Tox21 HCT-116 p53 Agonism Beta-lactamase Assay, Ratio, Phase 3 (AID 2283596)
In short: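 Cells were seeded at 4000/well, rested 5 h at 37C, then dosed with DMSO compound solutions (217-fold dilution) for 16 h. CCF4-AM substrate was loaded for 2 h at room temperature, and the 460/530 nm emission ratio was fitted for gain of signal versus DMSO.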

[3] = TOX21_p53_BLA_p4_viability: Viability Assessment in the Tox21 HCT-116 p53 Agonism Beta-lactamase Assay, Phase 4 (AID 2283597);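 also: hits lower the luminescence signal meaning cytotoxicity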
In short: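 In this multiplexed secondary endpoint, HCT116 cells (4000 per well, compound at 5 h, 16 h treatment) received CellTiter-Glo after the beta-lactamase read. Luminescence after 30 min RT reflects ATP, and falling signal marks cytotoxicity.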

[4] = target: Cellular tumor antigen p53 (Homo sapiens) (UniProt P04637); assay: TOX21_p53_BLA_p5_ratio: Tox21 HCT-116 p53 Agonism Beta-lactamase Assay, Ratio, Phase 5 (AID 2283599)
In short: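 HCT-116 p53-bla cells (4000/well) plated 5 h, dosed with compound (217-fold DMSO dilution) for 16 h at 37 C; CCF4-AM substrate 2 h at room temperature. Activity is the 460/530 nm emission ratio (405 nm excitation), fitted in gain-of-signal direction versus DMSO.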

[5] = TOX21_p53_BLA_p5_viability: Viability Assessment in the Tox21 HCT-116 p53 Agonism Beta-lactamase Assay, Phase 5 (AID 2283600)
In short: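 Here cell health was gauged by ATP levels in wells holding 4000 cells, each treated 16 h with DMSO-delivered compounds at 217-fold dilution; reduced luminescence marked toxicity.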

[6] = target: Cellular tumor antigen p53 (Homo sapiens) (UniProt P04637); assay: TOX21_p53_BLA_p4_ratio: Tox21 HCT-116 p53 Agonism Beta-lactamase Assay, Ratio, Phase 4 (AID 2283601)
In short: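 HCT-116 p53 beta-lactamase reporter cells (4000/well) preincubated 5 h, then compound (217-fold dilution of DMSO stock) for 16 h at 37C. CCF4-AM substrate added 2 h at room temperature; 460/530 nm emission ratio fitted upward versus DMSO.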

[7] = CEETOX_H295R_MTT_cell_viability: Viability Assessment in the CeeTox HT-H295R MTT Assay (AID 2283718; active = hit-call score of the fitted dose curve at least 0.9, where 1 is the maximum; inactive = score below 0.9;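 as to AC50: curve fitted both ways so AC50 may mark viability loss or gain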)
In short: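 Human H295R adrenal cells, prestimulated 48 h with 10 uM forskolin, were exposed 48 h to chemicals in 0.1% DMSO. Viability was measured in the same wells by MTT (0.5 mg/ml, 4 h, 37 C), absorbance 570/650 nm, as percent of controls.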

[8] = test system: Thyroperoxidase (TPO), gene 54314; assay: CCTE_Simmons_AUR_rTPO: CCTE's Amplex UltraRed Assay for Thyroperoxidase (TPO) Inhibition, Simmons Lab (AID 2283662);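 also: potency for loss of signal meaning inhibition of peroxidase activity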
In short: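 Cell-free peroxidase activity assay using rat thyroid gland microsomes with excess H2O2 (300 uM) and 25 uM Amplex UltraRed. Compounds tested from 5 nM to 87.5 uM; fluorescence measured after 30 min at 37C, analysed relative to DMSO baseline.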

[9] = CCTE_Simmons_CellTiterGLO_HEK293T: Viability Assessment in CCTE's Assays for Thyroperoxidase (TPO) Inhibition, Simmons Lab (AID 2283665);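 as to AC50: cells exposed to compound for 24 h before readout; actives reduce ATP signal below DMSO vehicle meaning cytotoxicity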
Method: CCTE_Simmons_CellTiterGLO_HEK293T is a cell-based, single-readout assay that uses HEK293T, a human kidney cell line, with measurements taken at 24 hours after chemical dosing in a 384-well plate.CCTE_Simmons_CellTiterGLO_HEK293T is the assay component measured from the CCTE_Simmons_CellTiterGLO_HEK293T assay. It is designed to make measurements of ATP content, a form of viability reporter, as detected with bioluminescence signals by Luciferase-coupled ATP quantitation technology. This is a secondary cytotoxicity assay to CCTE_Simmons_AUR_TPO to estimate a cellular tolerance limit.Data from the assay component CCTE_Simmons_CellTiterGLO_HEK293T was analyzed at the endpoint, CCTE_Simmons_CellTiterGLO_HEK293T, in the positive analysis fitting direction relative to DMSO as the negative control and baseline of activity. Using a type of viability reporter, measures of ATP content for loss-of-signal activity can be used to understand the viability. This assay was run in parallel with aeid 1508 as a means of indicating the range of chemical cytotoxicity or reactivity. To generalize the intended target to other relatable targets, this assay endpoint is annotated to the cell cycle intended target family, where the subfamily is cytotoxicity.
Human HEK293T cells (GenHunter; Nashville, Tennessee) were seeded overnight in 384-well, solid white assay plates (Greiner, BioExpress) at a density of 10 000 cells per well in 65 ul Dulbecco's Modified Eagle Medium (Life Technologies; Carlsbad, California) supplemented with 1% fetal bovine serum (HyClone; Logan, Utah). Test compounds were administered using the HDRT as described earlier to achieve a 0.5% final DMSO concentration. Cells were then incubated at 37C for 24 hr in a humidified 5% CO2 incubator. Cell Titer Glo (Promega; Madison, WI) reagent (25 ul) was then added by the BioTek MicroFlo and microplates were incubated at room temperature in the dark for 20min. Plates were read on a plate reader (FLUOStar Optima) using an endpoint luminescence protocol (top read). Three biological replicates of technical singles were run for every chemical concentration tested. A titrated range of DCNQ served as a positive control on each plate of the cytotoxicity screening assay.Test chemicals were administered as a titrated series of 8 concentrations from 5 nM up to 87.5 uM [final] for 24 hours prior to single endpoint detection. Three biological replicates of technical singles were run for every chemical concentration tested. Dimethylsulfoxide [DMSO] was used as the vehicle control. Dichlone [DCNQ] was used as the positive control and was administered as a titrated series of 8 concentrations from 1 nM up to 100 uM [final].

[10] = target: Luciferin 4-monooxygenase (Photinus pyralis) (UniProt P08659); assay: CCTE_Simmons_QuantiLum_inhib_2: CCTE's Firefly Luciferase Inhibition Assay, Simmons Lab (AID 2283767);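 as to AC50: potency for inhibitors that lower luciferase luminescence relative to DMSO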
Luciferin 4-monooxygenase (Photinus pyralis), sequence (P08659 whole entry, looked up): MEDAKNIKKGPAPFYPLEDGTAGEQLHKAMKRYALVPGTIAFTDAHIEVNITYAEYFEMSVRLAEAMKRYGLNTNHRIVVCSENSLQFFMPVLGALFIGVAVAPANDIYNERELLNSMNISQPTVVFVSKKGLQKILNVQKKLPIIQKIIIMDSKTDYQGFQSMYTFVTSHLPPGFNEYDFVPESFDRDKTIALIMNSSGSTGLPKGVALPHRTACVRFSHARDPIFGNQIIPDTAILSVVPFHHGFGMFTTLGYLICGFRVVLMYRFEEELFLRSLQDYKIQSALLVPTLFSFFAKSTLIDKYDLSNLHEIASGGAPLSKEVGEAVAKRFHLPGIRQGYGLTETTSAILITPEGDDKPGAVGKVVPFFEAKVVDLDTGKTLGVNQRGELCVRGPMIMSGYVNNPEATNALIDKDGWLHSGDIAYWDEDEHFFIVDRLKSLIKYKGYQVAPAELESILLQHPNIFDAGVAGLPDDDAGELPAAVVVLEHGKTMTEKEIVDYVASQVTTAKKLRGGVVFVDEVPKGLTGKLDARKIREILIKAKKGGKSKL
Method: CCTE_Simmons_QuantiLum_inhib_2 is a biochemical, single-readout assay that uses purified luciferase enzyme in a cell-free assay.Measurements were taken 0.5 hour after chemical dosing in a 384-well plate.CCTE_Simmons_QuantiLum_inhib_2 is the assay component measured from the CCTE_Simmons_QuantiLum_inhib_2 assay. It is designed to make measurements of enzyme activity, a form of enzyme reporter, as detected with bioluminescence signals by Luciferase-coupled Quantilum levels technology. This is a secondary assay to CCTE_Simmons_AUR_TPO to evaluate nonspecific enzyme inhibition.Data from the assay component CCTE_Simmons_QuantiLum_inhib_2 was analyzed at the endpoint, CCTE_Simmons_QuantiLum_inhib_2, in the positive analysis fitting direction relative to DMSO as the negative control and baseline of activity. Using a type of enzyme reporter, measures of enzyme activity for loss-of-signal activity can be used to understand inhibition of firefly luciferase. This is an assay endpoint to indicate nonspecific protein inhibition for comparison to aeid 1508 for thyroperoxidase inhibition. To generalize the intended target to other relatable targets, this assay endpoint is annotated to the oxidoreductase intended target family, where the subfamily is monooxygenase.
Quanti-Lum recombinant luciferase (Promega; Madison, Wisconsin) was diluted to 76.9 ng/ml with 200mM potassium phosphate buffer supplemented with 1 mg/ml bovine serum albumin and 65ul (5ng recombinant luciferase) per well was dispensed into opaque, white 384-well plates (Greiner, BioExpress) using an automated liquid handler (BioTek MicroFlo) with a plastic 5 ul tubing cassette. Test compounds were administered using the HDRT as described earlier to achieve a 0.5% final DMSO concentration. Microplates were incubated at 37C in the dark for 30min to mimic the AUR-TPO assay conditions. Luciferase detection reagent (25 ul per well; 9.2 mM dithiothreitol, 75uM Coenzyme A, 147uM dATP, 150uM D-luciferin, 8.9 mM Tricine, 297uM (MgCO3)4.Mg(OH)2.5H20, 742uM MgSO4, 27.8uM EDTA, pH 7.8, final assay concentrations) was then added using a BMG Clariostar plate reader equipped with syringe injectors (BMG LabTech; GmbH). Plates were read using a kinetic luminescence protocol (top read) whereby each well was individually injected with luciferase detection reagent immediately prior to measurement. Three biological replicates of technical singles were run for every chemical concentration tested. A titrated range of LUCINH2 served as a positive control on each plate of the luciferase inhibition screening assay. Test chemicals were administered as a titrated series of 8 concentrations from 5 nM up to 87.5 uM [final] for 30 minutes prior to single endpoint detection. […]

Measured: AC50

Cc1ccc(S(=O)(=O)NCl)cc1
inactive: [1] | [2] | [3] | [4] | [5] | [6]

CC(C)OC(=O)c1ccccc1C(=O)OC(C)C
inactive: [7]

CCCCCCCCCCCCCCCC[N+](C)(C)Cc1ccccc1
inactive: [1] | [2]
active: [1] 64.7 µM | [3] 25.9 µM and 27.1 µM | [4] 75.8 µM and 38.4 µM | [5] 57.9 µM and 23 µM | [6] 42.3 µM and 43.4 µM

CCC(=O)OCCc1ccccc1
inactive: [1] | [2] | [4] | [5] | [6]

Nc1cc(Cl)c(N)c(Cl)c1
inactive: [1] | [3] | [6]

O=C(C=Cc1ccccc1)OCC=Cc1ccccc1
inactive: [1] | [2] | [5] | [6]

c1ccc(B(c2ccccc2)c2ccccc2)cc1
active: [8] 29.2 µM | [9] 90.1 µM | [7] 50 µM | [10] 53.8 µM
inactive: [3] | [4] | [5] | [6]

C1COCCN1
inactive: [1] | [2] | [3] | [4] | [5] | [6]

Nc1ccc([N+](=O)[O-])cc1O
inactive: [1] | [2] | [3] | [4] | [5] | [6]

O=S(=O)(O)c1ccc2ccccc2c1
inactive: [1] | [3] | [4] | [5] | [6]

C#C[C@]1(O)CC[C@H]2[C@@H]3CCc4cc(OC)ccc4[C@H]3CC[C@@]21C
active: [7] 44 µM
not listed: [8] | [9] | [10]
inactive: all other assays above

CCCCCCCOC(=O)c1ccccc1C(=O)OCCCCCCC
inactive: [7]

Cc1cc(C)cc(O)c1
inactive: [1] | [2] | [4] | [6]

CCCCCCOC(=O)c1ccccc1
inactive: [1] | [3] | [4] | [5] | [6]

Nc1ccc(S(=O)(=O)Nc2nccs2)cc1
inactive: [1] | [2] | [4] | [5] | [6]

FC(F)(F)C(F)(F)C(F)(F)C(F)(F)CCI
inactive: [2] | [4] | [5] | [6]

CC(CCl)OP(=O)(OC(C)CCl)OC(C)CCl (centres undefined)
inactive: [2] | [3] | [5] | [6]

CCCCCCS
inactive: [7]

C(=C(c1ccccc1)c1ccccc1)c1ccccc1
inactive: [1] | [3] | [4] | [5]

O=C(OCCOCCOCCOC(=O)c1ccccc1)c1ccccc1
active: [4] 82.1 µM
inactive: [1] | [5] | [6]

Cc1cccc(N(C)C)c1
inactive: [7]

CNC(=S)NC
active: [3] 46.1 µM
inactive: [1] | [4] | [5] | [6]

Oc1ccc(Nc2ccccc2)cc1
inactive: [1] | [2] | [4] | [6]

CC/C=C\CCOC(C)=O
inactive: [2] | [4] | [6]

CCN(Cc1cccc(S(=O)(=O)O)c1)c1ccc(C(=C2C=CC(=[N+](CC)Cc3cccc(S(=O)(=O)O)c3)C=C2)c2ccc(O)cc2S(=O)(=O)[O-])cc1
active: [8] 19.1 µM | [9] 7.74 µM | [10] 3.86 µM

COC(=O)C1CCC(C(=O)OC)CC1 (centres undefined)
not listed: [8] | [9] | [10]
inactive: all other assays above

Nc1ccc(Oc2cccc(Oc3ccc(N)cc3)c2)cc1
inactive: [7]

CC(=O)Nc1ccc(N=Nc2cc(C)ccc2O)cc1
inactive: [7]

CC(Cc1ccc(O)c(O)c1)C(C)Cc1ccc(O)c(O)c1 (centres undefined)
active: [2] 75.1 µM | [3] 46.1 µM | [4] 81.3 µM | [6] 75.5 µM | [8] 0.55 µM | [9] 87 µM | [7] 37.4 µM | [10] 16.1 µM
inactive: [5]

CN(C)Cc1ccccc1O
inactive: [1] | [3] | [4] | [5] | [6]

CCCCCC=O
inactive: [1] | [2] | [3] | [4] | [5]

CCCCOc1ccc(N)cc1
active: [8] 0.869 µM
not listed: [6] | [7]
inactive: all other assays above

CC/C=C\CCOC(=O)c1ccccc1
inactive: [1] | [2] | [3] | [4] | [6]

CCN(CC)c1ccc2c(C)cc(=O)oc2c1
inactive: [3] | [5]
active: [1] 36.8 µM and 44.9 µM | [2] 40.9 µM and 38.6 µM | [4] 38.6 µM and 31.6 µM | [6] 41.6 µM and 36 µM

CCCCNc1ccccc1
inactive: [1] | [2] | [3] | [4] | [6]

CCc1ccc(C(c2ccc(CC)cc2)C(Cl)Cl)cc1
inactive: [1] | [2] | [3] | [4] | [5] | [6]

CCCCCCOC(=O)c1ccccc1O
inactive: [1] | [2] | [3] | [4] | [5]

OC[C@@H](O)[C@@H](O)[C@H](O)[C@@H](O)CO
inactive: [1] | [2] | [4] | [5] | [6]
